For 40 compounds, growth results are on record in PubChem BioAssay (NCI).

This is part of a sample that, as a whole, favours compounds with a hit. Of some 83,000 tested, about 20% had one in any assay.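 Activity criterion: percent growth below 10, measured after cells in 96-well plates were exposed to a single compound concentration for 48 hours.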 The source made the active and inactive calls.

This assay concerns HL-60(TB) leukemia. Briefly: NCI-60 one-dose screen, 48 h (100 = growth as untreated, 0 = no growth, -100 = all killed). The conditions noted are these: 10 µM unless noted.
With `CCSc1nc2scc(C)c2c(=O)[nH]1`, the growth is 99.8% (inactive).
Take `CCN1CCN(c2ccc(Nc3ncc4ccc5ncn(C(C)C)c5c4n3)nc2)CC1`: the growth was -36.3% (active).
To `CCCSc1ccc2nc(NC(=O)OC)[nH]c2c1` belongs 7.7% (active); to `c1ccc2c(-c3nc4ccccc4[nH]3)cccc2c1`, -3.88% (active); to `CCOC(=O)c1csc(-c2ccc(COC(=O)c3ccccc3)o2)n1`, 107% (inactive).
To `S=C(NCc1ccccc1)NCc1ccccc1` belongs 84.7% (inactive).
For `CN(C)CCCN1c2ccccc2CCc2ccccc21`, the growth was 91.4% (inactive).
To `COc1ccc2oc(=O)cc(C(c3ccc[nH]3)c3ccc[nH]3)c2c1` belongs -20.2% (active).
To `CC(NC(=O)C(C)Oc1ccc(Cl)cc1Cl)C(=O)O` (stereo not given) belongs 105% (inactive); to `CSc1nc(N)c2c(n1)N(C)C=NS2(=O)=O`, 124% (inactive); to `C=CCSc1nnc(COc2ccc3c(C)c(Cc4ccccc4)c(=O)oc3c2C)o1`, 96.1% (inactive).
As to `O=C(O)COc1ccc(-c2cssc2=S)cc1`, the growth is 101% (inactive).
To `[2H]C([2H])([2H])Oc1ccc(F)cc1/C=C/C(=O)/C=C(O)/C=C/c1cc(F)ccc1OC([2H])([2H])[2H]` belongs 77.3% (inactive); to `Fc1ccc(-c2cc(C(Cl)Cl)no2)cc1`, 136% (inactive); to `CNc1nc(NC)c2cn[nH]c2n1`, 103% (inactive).
With `CCCCCCCCCCCCCCCCN(C(C)c1ccccc1)S(=O)(=O)c1ccc(OC)c(N)c1` (stereo not given) the figure was 98.2% (inactive); with `COc1ccc2c(c1)O/C(=C\c1ccc([N+](=O)[O-])o1)C2=O`, -17.7% (active); with `O=[N+]([O-])c1cccc(C(F)(F)F)c1`, 109% (inactive).
To `Fc1ccc2nc(-c3nc(-c4ccccc4)n4ccccc34)[nH]c2c1` belongs 67.6% (inactive); to `COc1cc(C(=O)Nc2ccc(-c3nc4ccccc4[nH]3)cc2)cc(OC)c1OC`, 41.9% (inactive).
In the case of `CCCCCCOC(=O)CC1=C(C)/C(=C/c2[nH]c(-c3ccc[nH]3)cc2OC)N=C1C`, the growth was -42.7% (active).
Consider `O=C(C1CCC1)N1N=C(c2ccc(-n3ccc(C(F)(F)F)n3)cc2)CC1c1ccc[nH]1` (stereo not given), for which the growth was 97.8% (inactive).
On to `Nc1ncnc(Nc2ccccc2)n1`, for which the growth is 107% (inactive).
Take `CN(C)CC1CCC(CN(C)C)C1=O` (stereo not given): the growth was 84.2% (inactive).
To `O=C(Oc1ccc[nH]c1=O)c1cc([N+](=O)[O-])cc([N+](=O)[O-])c1` belongs 75.7% (inactive); to `COc1ccc2nc(-c3ccc(Cl)cc3)cc(-c3nnc(SCC(=O)Nc4ccc(C(C)=O)cc4)n3-c3ccccc3)c2c1`, 99.3% (inactive); to `CN1C(=O)N(C)C2C1NN=c1s/c(=C\c3ccc(Cl)cc3Cl)c(=O)n12` (stereo not given), -26.9% (active).
With `Cc1ccc2nc(-c3ccc(-n4on4-c4ccc(/C=C/c5ccc(-n6on6-c6ccc(-c7nc8ccc(C)cc8s7)cc6)cc5S(=O)(=O)O)c(S(=O)(=O)O)c4)cc3)sc2c1` the figure was 101% (inactive); with `COc1cc(Nc2ccnc(NCCNc3ccnc4cc(Cl)ccc34)n2)cc(OC)c1`, 11.9% (inactive); with `CCCCCCNC(=O)c1cc(NCc2cc(O)ccc2O)ccc1O`, -6.21% (active).
With `CCOc1ccc2c(c1)CC[C@@H]1[C@@H]2CC[C@]2(C)[C@@H](O)[C@@H](O)C[C@@H]12` the figure was 97% (inactive); with `COC(=O)c1nc(=S)[nH]c(C(=O)OC)c1C(=O)c1ccccc1`, 116% (inactive); with `O=C(Nc1cccnc1Nc1ccc(Cl)cc1)c1cn(Cc2cccc(Oc3ccccc3)c2)nn1`, 12.9% (inactive).
As for `CC(=O)n1c(-c2ccc(Cl)cc2)nc2c(c1=O)C(c1ccc(Cl)cc1)c1sc3c(Cl)cccc3c1O2` (stereo not given), the growth is -15.4% (active).
With `COc1cc(C(=O)c2c(-c3ccccc3)oc3c(OC)cccc23)cc(OC)c1O` the figure was 3.31% (active); with `COc1cc(-c2cc(-c3nc4ccc(F)cc4[nH]3)[nH]n2)cc(OC)c1OC`, -35% (active).
In the case of `O=C1Nc2ccc(Cl)cc2[C@@](C#CC2CC2)(C(F)(F)F)O1`, the growth is 96.5% (inactive).
To `CN1CCN(CCCOc2ccc3nc(Nc4cc(Cl)cc(Cl)c4)ccc3c2)CC1` belongs -39.2% (active); to `O=C(N/N=C\c1ccccc1O)C1CC1`, 101% (inactive); to `CCCCc1oc2ccccc2c1C(=O)c1cc(I)c(OCCN(CC)CC)c(I)c1`, -62.9% (active).
